Assay results as given in PubChem BioAssay (NCI).
Compounds without any hit were thinned out: in the full panel of roughly 83,000, 20% have a hit.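 The endpoint reported here, percent growth, reads 100 for growth as untreated, 0 for no net growth and -100 for all cells dead.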 Calls of active or inactive are those of the source. The calls were made as follows: active = growth percent below 10; inactive = the rest.

Assays:
Test in all cases: NCI-60 one-dose screen, 48 h (100 = growth as untreated, 0 = no growth, -100 = all killed)
Details in all cases: 10 µM unless noted
HCT-15 colon = test system: HCT-15 colon
HT29 colon = test system: HT29 colon
SNB-19 CNS = test system: SNB-19 CNS
U251 CNS = test system: U251 CNS
PC-3 prostate = test system: PC-3 prostate
SK-MEL-5 melanoma = test system: SK-MEL-5 melanoma
UACC-62 melanoma = test system: UACC-62 melanoma
LOX IMVI melanoma = test system: LOX IMVI melanoma
SK-MEL-28 melanoma = test system: SK-MEL-28 melanoma

Measured: growth

Oc1c(CN2CCC(N3CCCCC3)CC2)cc(Cc2cc(CN3CCC(N4CCCCC4)CC3)c(O)c3ncccc23)c2cccnc12
inactive: HCT-15 colon 20.6% | HT29 colon 16% | SNB-19 CNS 36.6% | U251 CNS 24.6% | PC-3 prostate 17.7% | SK-MEL-5 melanoma 34.1% | SK-MEL-28 melanoma 31.5%
active: UACC-62 melanoma -18.3% | LOX IMVI melanoma 4.36%

O=C1/C=C/[C@@H](O)[C@@H]2C[C@@H](O)C[C@H]2/C=C/CCC[C@@H](O)CCO1
inactive: HCT-15 colon 107% | HT29 colon 91.6% | SNB-19 CNS 104% | U251 CNS 92.3% | PC-3 prostate 90.6% | SK-MEL-5 melanoma 22.9% | UACC-62 melanoma 110% | LOX IMVI melanoma 94.7% | SK-MEL-28 melanoma 28.7%

Cc1nc2ccccc2c(/C=C/c2ccccc2)c1C(=O)/C=C/c1ccccc1
inactive: SNB-19 CNS 47.7% | PC-3 prostate 35.1% | SK-MEL-5 melanoma 45% | UACC-62 melanoma 29.8% | SK-MEL-28 melanoma 24.2%
active: HCT-15 colon 1.8% | HT29 colon 6.72% | U251 CNS -25.3%

C#CCn1cnc2cnc(Nc3cccc(NC(=O)C=C)c3)nc21
inactive: HCT-15 colon 91.7% [6.25 µM] | HT29 colon 70.5% [6.25 µM] | SNB-19 CNS 88.3% [6.25 µM] | U251 CNS 75.5% [6.25 µM] | SK-MEL-5 melanoma 92.4% [6.25 µM] | UACC-62 melanoma 62.5% [6.25 µM] | LOX IMVI melanoma 82.7% [6.25 µM] | SK-MEL-28 melanoma 82.2% [6.25 µM]
active: PC-3 prostate 9.21% [6.25 µM]

Cc1ccc(/C=C/C(=O)c2ccc(-n3cc(CN4CCN(c5cc6c(cc5F)c(=O)c(C(=O)O)cn6C5CC5)CC4)nn3)cc2)cc1
inactive: HCT-15 colon 97.6% | HT29 colon 98.9% | SNB-19 CNS 86.4% | U251 CNS 73.1% | PC-3 prostate 89.6% | SK-MEL-5 melanoma 86.2% | UACC-62 melanoma 77.6% | LOX IMVI melanoma 56.9% | SK-MEL-28 melanoma 100%

CCN1C(=O)N(CC)C2C1NC(=S)N2/N=C/c1ccc(C(F)(F)F)cc1 (stereo not drawn)
inactive: HCT-15 colon 39.4% | HT29 colon 43.6% | SNB-19 CNS 73.6% | U251 CNS 70.5% | PC-3 prostate 59.7% | SK-MEL-5 melanoma 52% | UACC-62 melanoma 47.4% | LOX IMVI melanoma 73.2% | SK-MEL-28 melanoma 76.3%
